Screen size: about 390,000 compounds; about 4,000 (1%) were called active. Another 7% or so got no clear call; they are omitted. Calls follow the shape of the dose curve; as a rule, active = well fitted inhibition curve with a large enough effect; inconclusive = small, poorly fitted or top-dose-only effect, or another doubt; inactive = no such curve, though single readings can be large or run the other way. For the sample, actives were picked, then their nearest neighbours and some compounds at random.
These molecules were tested against DNA polymerase iota (Homo sapiens) (UniProt Q9UNA4) (assay: qHTS for Inhibitors of Polymerase Iota). Details: Pol iota fluorescent replication assay, 10 min; series mostly up to 115 µM.
From the text: DNA polymerases, such as Pol iota, are specifically involved in DNA repair. Pol iota specifically plays an important role in translesion synthesis, where the normal high-fidelity DNA polymerases cannot proceed and DNA synthesis stalls. […] Thus, while pol eta's (and most likely iota's) normal function is to protect humans against the deleterious consequences of DNA damage, under certain conditions they can have deleterious effects on human health. As a consequence, we propose to utilize a high throughput replication assay to identify small molecule inhibitors of pol iota.
In a collaboration between the National Institute of Child Health & Human Development (NICHD) and NIH Chemical Genomics Center, a high-throughput, fluorescent screen was developed to screen the NIH Molecular Libraries Small Molecule Repository (MLSMR). This screen is used to identify inhibitors of pol iota.
NIH Chemical Genomics Center [NCGC]
NIH Molecular Libraries Probe Centers Network [MLPCN]
Assay Submitter (PI): Roger Woodgate, NICHD)
Three microliters of reagents (buffer in column 3 and 4 as negative control and 10 nM Pol iota in columns 1, 2, and 5-48) will be dispensed into 1,536-well black solid-bottomed plate. Compounds (23 nL) will be transferred via Kalypsys pin tool equipped with 1536-pin array. The plates will then be incubated for 15 min at room temperature, and 1 µL substrate (50 nM final concentration) will be added to start the reaction and kinetically read twice at 0 min and 10 min on the Viewlux reader.
Potency is read from the fitted curve at half-maximal effect.

Sequence of DNA polymerase iota (Homo sapiens) (Q9UNA4 whole entry, looked up): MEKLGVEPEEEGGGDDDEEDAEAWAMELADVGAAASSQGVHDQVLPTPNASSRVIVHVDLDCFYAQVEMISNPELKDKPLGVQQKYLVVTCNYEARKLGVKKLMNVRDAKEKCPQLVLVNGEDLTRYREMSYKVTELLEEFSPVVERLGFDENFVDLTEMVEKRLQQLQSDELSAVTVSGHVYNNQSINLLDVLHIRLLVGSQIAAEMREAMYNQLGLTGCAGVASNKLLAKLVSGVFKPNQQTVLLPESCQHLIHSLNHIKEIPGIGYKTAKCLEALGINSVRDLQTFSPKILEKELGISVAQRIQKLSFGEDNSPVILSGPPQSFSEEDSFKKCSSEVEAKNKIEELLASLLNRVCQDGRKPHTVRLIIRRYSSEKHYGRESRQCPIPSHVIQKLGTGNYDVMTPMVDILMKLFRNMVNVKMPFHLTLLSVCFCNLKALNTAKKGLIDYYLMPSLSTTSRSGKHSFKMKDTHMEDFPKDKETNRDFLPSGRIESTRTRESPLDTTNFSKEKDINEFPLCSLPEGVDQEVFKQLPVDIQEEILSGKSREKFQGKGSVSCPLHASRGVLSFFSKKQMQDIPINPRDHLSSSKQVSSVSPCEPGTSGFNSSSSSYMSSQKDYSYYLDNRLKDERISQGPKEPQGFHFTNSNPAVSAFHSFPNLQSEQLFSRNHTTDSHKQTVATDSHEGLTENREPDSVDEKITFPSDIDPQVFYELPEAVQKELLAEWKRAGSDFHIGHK

Potency, active:
COc1ccc(C(=O)Nc2cccc(/C=C(/CCC(=O)O)c3nc4ccccc4s3)c2)cc1 12.6 µM
Cc1cc(=O)n2[nH]c(-c3sccc3-n3c(C)ccc3C)cc2n1 20 µM
c1ccc(-c2cc(-c3nnc4sc(-c5ccccn5)nn34)[nH]n2)cc1 25.1 µM
CC(C)c1ccc(NS(=O)(=O)c2ccc3[nH]cc(C(=O)NC4CCCC4)c(=O)c3c2)cc1 79.4 µM
O=C(/C=C/c1ccco1)NC(=S)Nc1ccccc1Br 25.1 µM
CC(C)c1ccc2c(c1)c(SC(C)(C)C)c(CC(C)(C)C(=O)O)n2Cc1ccc(Cl)cc1 28.2 µM
COC(=O)c1ccc(NC(=O)c2cnn(-c3ccc(Cl)cc3)c2C2CCN(C(=O)OC(C)(C)C)CC2)cc1 89.1 µM
O=C(COc1ccc(/C=N/NC(=O)c2ccc(O)cc2)cc1)Nc1ccc([N+](=O)[O-])cc1 3.98 µM
O=C(Nc1ccccc1Cl)/C(Cl)=C(\Cl)S(=O)c1ccccc1 (stereo not drawn) 12.6 µM
Cc1cc(-c2n[nH]c(=S)n2/N=C/c2ccco2)n[nH]1 44.7 µM
COC(=O)COc1ccc2c(c1C)O/C(=C\c1ccco1)C2=O 89.1 µM
CC(C)c1ccc(NC(=O)Cn2nnc(C(=O)NCCc3ccccc3)c2N)cc1 79.4 µM
CCOc1ccccc1NC(=O)CCc1nnc2ccc(NCc3ccco3)nn12 50.1 µM
N#Cc1c(N2CCCCC2)nc(N)c2c(N)nc(SCC(=O)O)cc12 7.08 µM
O=C(O)C(c1ccccc1)N1C(=O)/C(=C\c2ccc(-c3cccc(Cl)c3)o2)SC1=S (stereo not drawn) 31.6 µM
Cc1nc(N2CCOCC2)sc1C(=O)NN 7.08 µM
O=c1/c(=C/c2ccc(CNS(=O)(=O)c3ccccc3)o2)sc2n1CCN=2 35.5 µM
CC(Nc1ccc(-c2nc(-c3ccco3)no2)cc1[N+](=O)[O-])c1ccccc1 (stereo not drawn) 70.8 µM
CCCC(=O)n1nc(-c2ccccc2)nc1N 79.4 µM
Cc1cc(/C=C2\SC(=O)N(C)C2=O)c(C)n1-c1cccc(C(=O)O)c1 17.8 µM
CC(C)n1cnc2c(NCc3ccccc3)cc(OCC3CCN(C)CC3)cc21 3.16 µM

Potency, inactive:
COc1cccc(-c2nn(-c3ccccc3)cc2/C=C(\C#N)C(=O)NCCCn2ccnc2)c1
COc1ccc(CCNC(=O)Cn2c(=O)cc(C(F)(F)F)c3c(C)nn(C)c32)c(OC)c1
CC1C(=O)Nc2ccc(S(=O)(=O)N3CCN(c4ccccc4F)CC3)cc2NC1=O (stereo not drawn)
COc1ccc(CNC(=O)c2cc3c(-c4ccccc4F)nn(C)c3s2)c(OC)c1
COc1cc(-c2n[nH]c(=S)n2Cc2ccccc2)cc(OC)c1OC
O=C(Nc1ccc(OC(F)(F)F)cc1)C1CCCN(S(=O)(=O)c2ccc(Br)s2)C1 (stereo not drawn)
C/C(CC(=O)N1CCN(C=O)CC1)=N\NC(=O)c1ccc(Br)cc1
COc1ccc(-c2nc(S(=O)(=O)c3ccccc3)c(N3CCCCC3)o2)cc1
Cc1ccc(NC(=O)CSc2nc3c(c(=O)[nH]2)CN(Cc2ccc4c(c2)OCO4)CC3)cc1C
COc1ccccc1N1CCN(C(=O)C2Cc3ccccc3CN2C(=O)c2ccco2)CC1 (stereo not drawn)
CC(=O)c1ccc(S(=O)(=O)N2CCC3(CC2)OCCO3)cc1
CCOC(=O)N1CCc2c(sc3c2c(=O)n(-c2ccc(CC)cc2)c(=O)n3C)C1
O=C(COc1ccc(Cl)cc1)N1CCN(S(=O)(=O)c2ccc(Cl)cc2)CC1
O=C1CCCc2cc(S(=O)(=O)N3CCCC(C(=O)NCc4ccccc4)C3)ccc2N1 (stereo not drawn)
Cc1sc2nc(CSCC(=O)Nc3c(Cl)cccc3Cl)[nH]c(=O)c2c1C
CN1CCN(C(=O)c2ccc(NS(=O)(=O)c3ccccc3)cc2)CC1
CC1(C)Cc2ccccc2-c2c[nH]c(=O)n21
O=C(O)c1ccc(N/N=C/c2ccc3ncccc3c2)cc1
COC(=O)c1scc(-c2ccccc2)c1S(=O)(=O)Nc1ccccc1
CN(CCOc1ccccc1)C(=O)c1cc(COc2c(F)cccc2F)on1
Cc1ccccc1N/N=C/c1ccc(N2CCOCC2)cc1
O=C(Cn1ncn2nc(-c3cccs3)cc2c1=O)NCc1cccc(Br)c1
COc1cc(C(=O)NCCc2csc3nc(-c4ccccc4C)nn23)cc(OC)c1OC
CCCc1nc2sc3c(c2c(=O)n1NC(=O)CCCl)CCCC3
Cc1ccccc1OCC(=O)Nc1c(C(=O)Nc2ccccc2F)oc2ccccc12
CC(CNC(=O)c1ccc(N)cc1)NC(=O)c1ccc(N)cc1 (stereo not drawn)
COc1ccc2[nH]c(=O)c(CNc3ccc(C)c(C)c3)cc2c1
Cc1cc(-c2n[nH]c(=S)n2-c2ccc(C)c(C)c2)no1
O=C1CC(c2ccccc2)CC2=C1C(c1ccco1)n1nc(C(F)(F)F)nc1N2 (stereo not drawn)
O=C(CCS(=O)(=O)c1ccc(Br)cc1)NCCc1ccc(Cl)cc1
CSc1cccc(NC(=O)CN2C(=O)CCc3cc(S(=O)(=O)N4CCCCC4)ccc32)c1
COC(=O)/C=C\C(=O)Nc1cccc([N+](=O)[O-])c1
CN(C)c1ccc(/C=c2\[nH]c(=O)/c(=C/c3ccc(N(C)C)cc3)[nH]c2=O)cc1
Cc1ccccc1-c1nnc(SCC(=O)NCc2ccc3c(c2)OCO3)n1C
CCN(CCCNC(=O)c1cc2cc3cc(OC)ccc3nc2s1)c1ccccc1
CCc1nnc2c3ccccc3nc(N3CCN(c4ccc(C)cc4C)CC3)n12
COc1ccc(CCNC(=O)CCCn2c(=O)c3ccccc3n(Cc3ccc(F)cc3Cl)c2=O)cc1OC
O=C(COC(=O)CCc1ccc(S(=O)(=O)N2CCOCC2)cc1)Nc1cccc(Cl)c1
CC1=C(C(=O)OCc2ccc(C)cc2)C(c2ccccc2Cl)CC(=O)N1 (stereo not drawn)
CCc1ccc(NC(=O)CN2C(=O)C(c3ccccc3)=NC23CCCCCC3)cc1
Cc1ccc(CN(C(=O)COc2ccc(Cl)cc2C)C2CCS(=O)(=O)C2)o1 (stereo not drawn)
O=C1O/C(=C\c2ccc(O)cc2)C(O)=C1c1ccc(O)cc1
O=C(CCc1nc(CN2CCN(S(=O)(=O)c3ccc(Br)cc3)CC2)no1)N1CCCCC1
COc1ccccc1-c1cc2nc(C)c(CCC(=O)NC3CCCCC3)c(C)n2n1
CC(=O)Nc1ccc(S(=O)(=O)NC2(C(F)(F)F)C(=O)Nc3c2c(=O)[nH]c(=O)n3Cc2ccccc2)cc1 (stereo not drawn)
CC1(C)CC(=O)C(N=Nc2ccc(S(=O)(=O)N3CCCCCC3)cc2)=C(O)C1
CC1(C)N=C(SCc2ccccc2Cl)c2ccccc2N1
COc1ccc(OC)c(CNC(=O)CN2C(=O)CCn3nc(-c4cn(C)c5ccccc45)cc32)c1
CCOc1cc(C(=O)NCCc2csc3nc(-c4ccc(C)cc4)nn23)cc(OCC)c1OCC
CC(C)(C)c1ccc(C(=O)C[n+]2cccc3cc(Cl)ccc32)cc1
Cc1ccc(C=O)cc1Cl
Cc1ccc(NC(=O)c2cc(S(=O)(=O)NCCC3=CCCCC3)ccc2F)cc1C
CCOc1ccc(-c2nonc2NC(=O)c2oc3ccc(CC)cc3c2C)cc1
Cc1ccc(NC(=O)Cc2ccc(NC(=O)N3CCCCc4ccccc43)cc2)cc1
C=CCn1c(SCC(=O)NCCCO)nc2sc3c(c2c1=O)CCC3
O=C(N/N=C/c1ccco1)c1ccc(NC(=O)C2CC2)cc1
Cc1ccc(Cl)cc1N1CCN(C(=O)c2cccn3c(=O)c4cc(Cl)ccc4nc23)CC1
O=[N+]([O-])c1ccc(COc2ccccc2CN2CCOCC2)cc1
CS(=O)(=O)c1ccc(Cl)c(NC(=O)COC(=O)c2ncc(Cl)c(Cl)c2Cl)c1
CCCCC(CCCC)c1ccc(C=Nc2ccc(/C=C/c3ccnc4ccccc34)cc2)cc1
CC(C)(C)c1ccc(C(=O)NCc2nnc(SCC(=O)N3CCCc4ccccc43)n2-c2ccccc2)cc1
O=C(CC1N=C2c3ccccc3N=C(SCc3cccc(Cl)c3)N2C1=O)NCc1ccc2c(c1)OCO2 (stereo not drawn)
CCOC(=O)C1CCCN(C(=O)Cn2ncc3c(C)n(Cc4ccc(F)cc4)c(C)c3c2=O)C1 (stereo not drawn)
Cc1ccc(Nc2nnc(-c3ccc(C)c(S(=O)(=O)N4CCCCC4)c3)c3ccccc23)cc1
O=C(Nc1ccc(-c2ccc3nncn3n2)cc1)C1CCCCC1
Cc1cc(C)c(-c2csc(NC(=O)CCCc3nc4ccccc4c(=O)[nH]3)n2)c(C)c1
Cc1nn(-c2nc(-c3ccccc3)cc(C(F)(F)F)n2)c(C)c1Cl
CN1CCN(C(=O)Cn2c(C(F)(F)F)nc3ccccc32)CC1
CCc1cc2c(-c3ccccc3)cc(=O)oc2c2c1OCN(Cc1ccc(C)cc1)C2
Cc1ccc(S(=O)(=O)c2cn(Cc3ccccc3)c3cc(N4CCCC4)c(F)cc3c2=O)c(C)c1
CCOC(=O)c1cccc(NC(=O)C(Cc2ccccc2)NS(=O)(=O)c2cccc3nsnc23)c1 (stereo not drawn)
C=CCc1cccc(/C=N/NC(=O)COc2ccc(-n3cnnn3)cc2)c1O
COc1ccc(Cn2c(=O)n(-c3ccccc3C)c(=O)c3c4c(sc32)CN(C(C)=O)CC4)cc1
O=C(Nc1ccc(C(=O)O)cc1)/C(=C\c1ccccc1)NC(=O)c1ccc(Br)cc1
Cc1c(Cl)cccc1NC(=O)N1CCN(C(=O)c2nsc3ccccc23)CC1
O=C(Cn1c(=O)n(-c2ccc(F)cc2)c(=O)c2sc3ccccc3c21)NC1CCCC1
CCOC(=O)c1scc(-c2ccc(C)cc2)c1S(=O)(=O)Nc1cc(C)ccc1C

Reference: PubChem BioAssay AID588590 (National Center for Advancing Translational Sciences (NCATS), 2011)
